{"source": "PubChem BioAssay (Tox21)", "note": "Where “and” joins values, the source holds several entries; their conditions need not be identical. Identical values can stand only once. Results filed as inconclusive are left out. Values without a mark were called inactive. Calls of active or inactive are those of the source. The call rests on the fitted dose curve; in most records, active means well fitted cell-killing curve with a large enough effect in the repeat runs; inconclusive means weak or mixed curves, or effect the other way; inactive means flat fitted curve, though single readings scatter. On the % scale 0 is the no-effect control and ±100 the full control effect; potency means the concentration at half of the fitted maximal effect.", "data": [{"experiment": "cAMP Responsive Elements (CRE) small molecule antagonists, cell-based qHTS assay: qHTS cell viability counter screen (AID 2060913); further: nearly all actives have a fitted effect of over 40% in size", "conditions": "CRE-bla HEK293T viability, CellTiter-Glo luminescence, 5 h; series mostly up to 92.4 µM; viability change, negative = cytotoxic: at the top concentration", "description": "U.S. Tox21 Program National Center for Advancing Translational Sciences [NCATS] Division of Preclinical Innovation [DPI] U.S. Environmental Protection Agency [EPA] National Institutes of Environmental Health Sciences [NIEHS] National Toxicology Program [NTP] U.S. Food and Drug Administration [FDA] Tox21 Assay Overview: CREB (cyclic-AMP Responsive Element Binding Protein) is a cellular transcription factor. It binds to certain DNA sequences called cAMP Responsive Elements (CRE) and regulates the transcription of the genes. […] This cell line can be used to find agonists/antagonists of the cyclic AMP signaling pathway. The activation of the report gene under culture conditions can be detected by fluorescence intensity. This cell line has been used to screen the Tox21 10K compound library to identify agonists that induce oxidative stress. The cytotoxicity of the Tox21 compound library against the CRE-bla cell line was tested in parallel by measuring the cell viability using CellTiter-Glo assay (Promega, Madison, WI) in the same wells.\nTox21 Assay Protocol Summary: CRE-bla Hek 293T cells were suspended in assay medium (DMEM containing 10% dialyzed FBS, 0.1 mM NEAA, 1 mM sodium pyruvate and 25 mM HEPES) and dispensed at 2,000 cells/4 uL /well into 1536-well black wall/clear bottom plates using a Multidrop Combi (ThermoFisher Scientific, Waltham, MA) dispenser. After the assay plates were incubated at 37 C/5% CO2 for 18 hrs, 23 nL of compounds dissolved in DMSO, positive controls or DMSO only was transferred to the assay plate by a pintool workstation (Kalypsys, San Diego, CA), followed by addition of 1 uL of 1.25uM NKH477 (0.25 uM as final concentration) in assay medium using a Flying Reagent Dispenser (Aurora Discovery, San Diego, CA). The plates were incubated at 37 C and 5% CO2 for 3 hrs. Then 1 uL of LiveBLAzer B/G FRET substrate (Invitrogen, Carlsbad, CA) was added to each well using Bioraptr Flying Reagent Dispenser (FRD, Aurora Discovery, San Diego, CA). The plates were incubated at room temperature for 2 h, then fluorescence intensities were measured using an Envision plate reader (PerkinElmer, Shelton, CT) at Excitation 405nm, Emission 460nm and 530nm. The % activity was determined from the ratio of 460nm/530nm. For cell viability readout that measures cytotoxicity, 4 uL /well of CellTiter-Glo reagent was added into the assay plates using Bioraptr FRD. After 30 min incubation at room temperature, the luminescence intensity in the assay plates was measured using a ViewLux (PerkinElmer, Shelton, CT) plate reader.", "values": [{"smiles": "CN(C)c1ccc(N(C)C)cc1", "viability change, negative = cytotoxic": "-3.05%"}, {"smiles": "CCC(Cl)CCl", "note": "(stereo not given)", "viability change, negative = cytotoxic": "-0.332%"}, {"smiles": "O=[N+]([O-])c1ccc(Oc2ccc(C(F)(F)F)cc2[N+](=O)[O-])cc1", "viability change, negative = cytotoxic": "-11.9%"}, {"smiles": "C=CCN=C=S", "Potency": "inactive"}, {"smiles": "OC(c1ccccc1)(c1ccccc1)C1CCNCC1", "viability change, negative = cytotoxic": "0.247% [at 42.5 µM]"}, {"smiles": "FC(F)OC(F)(F)C(F)Cl", "note": "(stereo not given)", "viability change, negative = cytotoxic": "3.37%"}, {"smiles": "CCCCn1cc[n+](C)c1", "note": "(tested in a mixture with another compound)", "viability change, negative = cytotoxic": "-12.7%"}, {"smiles": "CCN(CC)C(=O)SCc1ccc(Cl)cc1", "Potency": "inactive"}, {"smiles": "CCCCC1C(=O)NC(=O)N(C2CCCCC2)C1=O", "note": "(stereo not given)", "viability change, negative = cytotoxic": "-1.21% [at 42.5 µM]"}, {"smiles": "CCCCN(CCCC)SN(C)C(=O)Oc1cccc2c1OC(C)(C)C2", "Potency": "inactive"}, {"smiles": "[CH3][Sn]([CH3])([Cl])[Cl]", "Potency": "inactive"}, {"smiles": "CC(C)OC(=O)Cc1ccccc1", "viability change, negative = cytotoxic": "7.88%"}, {"smiles": "Clc1ccc(COC(Cn2ccnc2)c2ccc(Cl)cc2Cl)cc1", "note": "(stereo not given)", "Potency": "50.8 µM (active) and 45.1 µM (active)"}, {"smiles": "O=c1[nH]c(=O)[nH]c(=O)[nH]1", "Potency": "inactive"}, {"smiles": "COc1ccc2c(C(=O)c3ccc(Cl)cc3)c(C)n(CC(=O)O)c2c1", "viability change, negative = cytotoxic": "-5.21% [at 42.5 µM]"}, {"smiles": "N#Cc1c[nH]cc1-c1cccc2c1OC(F)(F)O2", "viability change, negative = cytotoxic": "-4.03%"}, {"smiles": "CCOC(=O)CC(SP(=S)(OC)OC)C(=O)OCC", "note": "(stereo not given)", "Potency": "inactive"}, {"smiles": "CCCCCCCCCl", "Potency": "inactive"}, {"smiles": "O=c1[nH]c2ccccc2n1CCCN1CCC(n2c(=O)[nH]c3cc(Cl)ccc32)CC1", "viability change, negative = cytotoxic": "-13.5% [at 42.5 µM]"}, {"smiles": "C=CC[C@]1(O)CC[C@H]2[C@@H]3CCC4=CC(=O)CCC4=C3C=C[C@@]21C", "viability change, negative = cytotoxic": "-0.352% [at 42.5 µM]"}, {"smiles": "C[N+](C)(C)CCOC(=O)C(O)(c1ccccc1)c1ccccc1", "viability change, negative = cytotoxic": "1.98% [at 42.5 µM]"}, {"smiles": "CCOP(=S)(OCC)OC(Cl)C(Cl)(Cl)Cl", "note": "(stereo not given)", "viability change, negative = cytotoxic": "4.73%"}, {"smiles": "Clc1cccc(Cl)c1Cl", "Potency": "inactive"}, {"smiles": "CNC(C)Cc1ccc2c(c1)OCO2", "note": "(stereo not given)", "viability change, negative = cytotoxic": "0.287%"}, {"smiles": "O=C1CCCCC1Cl", "note": "(stereo not given)", "viability change, negative = cytotoxic": "4%"}, {"smiles": "O=S1OCC2C(CO1)C1(Cl)C(Cl)=C(Cl)C2(Cl)C1(Cl)Cl", "note": "(stereo not given)", "Potency": "61.1 µM (active)"}, {"smiles": "Clc1ccccc1Cl", "Potency": "inactive"}, {"smiles": "CCC(C)C(C)(COC(N)=O)COC(N)=O", "note": "(stereo not given)", "viability change, negative = cytotoxic": "4.24% [at 42.5 µM]"}, {"smiles": "CCCSC(=O)N(CCC)CCC", "viability change, negative = cytotoxic": "7.51%"}, {"smiles": "Cc1ccc(N)c(C)c1", "Potency": "inactive"}, {"smiles": "O=C/C=C/c1ccccc1", "Potency": "inactive"}, {"smiles": "COC(=O)c1ccccc1N", "Potency": "inactive"}, {"smiles": "O=C1OC(=O)C2C1C1(Cl)C(Cl)=C(Cl)C2(Cl)C1(Cl)Cl", "note": "(stereo not given)", "viability change, negative = cytotoxic": "5.7%"}, {"smiles": "CCOCN(C(=O)CCl)c1c(C)cccc1CC", "Potency": "inactive"}, {"smiles": "CCO[C@H]1O[C@@H]2OC3(C)CC[C@H]4[C@H](C)CC[C@@H]([C@H]1C)[C@@]24OO3", "viability change, negative = cytotoxic": "-0.238% [at 42.5 µM]"}, {"smiles": "CCCCNP(N)(N)=S", "viability change, negative = cytotoxic": "-1.35%"}, {"smiles": "ClCCCCl", "viability change, negative = cytotoxic": "-4.14%"}, {"smiles": "O=C(O)CC(Cl)C(=O)O", "note": "(stereo not given)", "viability change, negative = cytotoxic": "2.01%"}, {"smiles": "C[C@]12C/C(=C/O)C(=O)C[C@@H]1CC[C@@H]1[C@@H]2CC[C@@]2(C)[C@H]1CC[C@]2(C)O", "viability change, negative = cytotoxic": "-9.26% [at 42.5 µM]"}, {"smiles": "CCOc1ccc(N)cc1", "Potency": "inactive"}]}]}
